Data: PubChem BioAssay (NCI)
Where “and” joins values, the source holds several entries; their conditions need not be identical. Identical values can stand only once. About 79,000 compounds went through this panel and 15% of them were active in at least one assay; those are over-represented in the sample as a whole. Values without a mark were called inactive. Calls of active or inactive are those of the source. No stated cut-off is given here; in the data, active means growth inhibition above about 70%; inactive means the rest.

test: NCI Yeast Anticancer Drug Screen. Data for the rad50 strain (AID 155);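 further: 0% = growth of vehicle-only cultures of the same strain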; details: S. cerevisiae rad50 strain growth inhibition; at 5.0 µM (retest, dose inferred, filed as 0.5); active compounds read high
Description: Growth inhibition of yeast strains with defined genetic alterations is measured as a screen for potential anti-cancer activity. Selected strains with alterations in DNA damage repair or cell cycle control were exposed to compounds and growth inhibition was measured relative to vehicle treated controls. The strain used in this assay is rad50

Row | Structure (SMILES) | growth inhibition
1 | O=C(O)C1CC2c3ccccc3C1([N+](=O)[O-])c1ccccc12 (stereo not given) | 0%
2 | CCc1c[c]([Hg][Cl])c(CC)c(CC)c1CC | 5%
3 | CC(C)CC[CH2][Pb]([CH2]CCC(C)C)([CH2]CCC(C)C)[O]C(=O)C(Cl)(Cl)Cl | 14%
4 | O=C(O)CN1CCN(CC(=O)O)CC(=O)[O][Hg][O]C(=O)C1 | 100% (active)
5 | CCCNC1=C(C)C(=O)C2=C(C1=O)[C@H](COC(N)=O)[C@]1(OC)[C@@H]3N[C@@H]3CN21 | 15%
6 | O=[N+]([O-])C=C([SH2+])[SH2+].O=[N+]([O-])C=C([SH2+])[SH2+].[Ni+2].c1ccc(C[P+](c2ccccc2)(c2ccccc2)c2ccccc2)cc1 | 3%
7 | O=[N+]([O-])/C=C/c1c(Cl)cccc1Cl | 99% (active)
8 | C/C(=C\c1ccc(Cl)c(Cl)c1)[N+](=O)[O-] | 82% (active)
9 | C/C(=C\c1ccccc1)[N+](=O)[O-] | 96% (active)

same assay, conditions: S. cerevisiae rad50 strain growth inhibition; at 50.0 µM (retest, dose inferred, filed as 5.0); active compounds read high

Row | Structure (SMILES) | growth inhibition
10 | O=C(O)C1CC2c3ccccc3C1([N+](=O)[O-])c1ccccc12 (stereo not given) | 8%
11 | CCc1c[c]([Hg][Cl])c(CC)c(CC)c1CC | 99% (active)
12 | CC(C)CC[CH2][Pb]([CH2]CCC(C)C)([CH2]CCC(C)C)[O]C(=O)C(Cl)(Cl)Cl | 98% (active)
13 | O=C(O)CN1CCN(CC(=O)O)CC(=O)[O][Hg][O]C(=O)C1 | 99% (active)
14 | CCCNC1=C(C)C(=O)C2=C(C1=O)[C@H](COC(N)=O)[C@]1(OC)[C@@H]3N[C@@H]3CN21 | 66%
15 | O=[N+]([O-])C=C([SH2+])[SH2+].O=[N+]([O-])C=C([SH2+])[SH2+].[Ni+2].c1ccc(C[P+](c2ccccc2)(c2ccccc2)c2ccccc2)cc1 | 44%
16 | O=[N+]([O-])/C=C/c1c(Cl)cccc1Cl | 99% (active)
17 | C/C(=C\c1ccc(Cl)c(Cl)c1)[N+](=O)[O-] | 98% (active)
18 | C/C(=C\c1ccccc1)[N+](=O)[O-] | 99% (active)

same assay, conditions: S. cerevisiae rad50 strain growth inhibition; at 50.0 µM; active compounds read high

Row | Structure (SMILES) | growth inhibition
19 | O=C(O)C1CC2c3ccccc3C1([N+](=O)[O-])c1ccccc12 (stereo not given) | 14.2%
20 | CCOP(=S)(N/N=C/c1ccc(C)s1)OCC | -19.3%
21 | CC(NCCO)C(O)c1ccccc1 (stereo not given) | -23.9%
22 | CCc1c[c]([Hg][Cl])c(CC)c(CC)c1CC | 99.4% (active)
23 | CC(C)CC[CH2][Pb]([CH2]CCC(C)C)([CH2]CCC(C)C)[O]C(=O)C(Cl)(Cl)Cl | 99.1% (active)
24 | O=C(O)CN1CCN(CC(=O)O)CC(=O)[O][Hg][O]C(=O)C1 | 99.3% (active)
25 | [O-]c1n[n+](C2CCCCC2)no1 | -11.4%
26 | O=C(Cc1ccccc1)OC1CCCC1 | 14.6%
27 | CCCNC1=C(C)C(=O)C2=C(C1=O)[C@H](COC(N)=O)[C@]1(OC)[C@@H]3N[C@@H]3CN21 | 36.8%
28 | O=[N+]([O-])C=C([SH2+])[SH2+].O=[N+]([O-])C=C([SH2+])[SH2+].[Ni+2].c1ccc(C[P+](c2ccccc2)(c2ccccc2)c2ccccc2)cc1 | 93.5% (active)
29 | NNC(=O)NC(=O)NN | 1.25%
30 | O=[N+]([O-])/C=C/c1c(Cl)cccc1Cl | 99.2% (active)
31 | O=P(O)(Oc1ccccc1)Oc1ccccc1 | 33.7%
32 | CCN(CC)C(=O)N1CC2CCC(C1)N2C | -4.6%
33 | CCOP(O)(=S)OCC | 16.8% and 9.55% and 2.25%
34 | OCC1C(/C=C/c2ccoc2)ON2CCCC12 (stereo not given) | -16.6%
35 | C/C(=C\c1ccc(Cl)c(Cl)c1)[N+](=O)[O-] | 0%
36 | CCNC(=O)CCl | 3.75%
37 | CN1C2C=CC1c1c(C3=NC(C)(C)CO3)cccc12 (stereo not given) | -8.15%
38 | C/C(=C\c1ccccc1)[N+](=O)[O-] | 98.7% (active)
39 | CCOP(=O)(NCCc1ccccc1)OCC | -36.6%
40 | O=C1C2C(C(=O)N1c1ccc(O)cc1)C1(Cl)C(Cl)=C(Cl)C2(Cl)C1(Cl)Cl (stereo not given) | -0.45%
